We go through 26 compounds from PubChem BioAssay (Tox21).

“And” between values parts separate entries of the source, which are not always exact repeats. Equal entries are not always repeated. Results filed as inconclusive are left out. The source holds several records for some structures; these can differ, active in one and inactive in another. The source made the active and inactive calls. Calls come from the whole dose curve; as a rule, active = well fitted curve in the direction sought with a large enough effect in the repeat runs; inconclusive = weak or mixed curves; inactive = no such curve, though single readings can be large; an effect the other way counts as inactive or inconclusive.

The nature of assay [1]: qHTS assay to identify small molecule antagonists of the glucocorticoid receptor (GR) signaling pathway - cell viability counter screen (AID 720693). Note: nearly all actives have a fitted effect of over 55% in size. A general note: qHTS replaces the single test concentration by a dilution series.
A short description of assay [2]: qHTS assay for identifying genotoxic compounds that show differential cytotoxicity against isogenic chicken DT40 cell lines with known DNA damage response pathways - wild type cell line (AID 743012). Note: nearly all actives have a fitted effect of over 60% in size. In short, it runs like this:
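Endpoint: CellTiter-Glo luminescence, 30 min RT. Cells: wild type DT40, 300/well. Exposure: compounds in DMSO, 40 h, 37 C/5% CO2, after ~0.5 h pre-incubation.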

Assay [3] is described as follows: qHTS assay for identifying genotoxic compounds that show differential cytotoxicity against isogenic chicken DT40 cell lines with known DNA damage response pathways - Rev3 mutant cell line (AID 743014). Note: nearly all actives have a fitted effect of over 55% in size.
Assay [4] can be described thus: qHTS assay for identifying genotoxic compounds that show differential cytotoxicity against isogenic chicken DT40 cell lines with known DNA damage response pathways - Rad54/Ku70 mutant cell line (AID 743015). Note: nearly all actives have a fitted effect of over 60% in size.
Assay [5] in a line: qHTS assay to identify small molecule antagonists of the androgen receptor (AR) signaling pathway - cell viability counter screen (AID 743033; note: nearly all actives have a fitted effect of over 45% in size).
The nature of assay [6]: qHTS assay to identify small molecule antagonists of the androgen receptor (AR) signaling pathway using the MDA cell line - cell viability counter screen (AID 743041; note: nearly all actives have a fitted effect of over 45% in size). The method, boiled down: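 Viability read by CellTiter-Fluor fluorescence in the same wells as the antagonist screen, added after 15.5 h of a 16 h, 37C exposure. Human breast carcinoma MDA-kb2 AR-luc cells, compounds co-dosed with agonist R1881.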
Potency is the fitted concentration of half-maximal effect.

On to `O=S(=O)(Cl)Cl`, for which the Potency entry in assay [1], in assay [2], in assay [3], in assay [4], in assay [5] and in assay [6] was “inactive” throughout.
`CC(C)(c1ccccc1)c1cc(-n2nc3ccccc3n2)c(O)c(C(C)(C)c2ccccc2)c1`: the Potency entry in assay [1], in assay [2], in assay [3], in assay [4], in assay [5] and in assay [6] was “inactive” throughout.
On to `O=C1NC(=O)C(=O)C(=O)N1`, for which the Potency result in assay [1], in assay [2], in assay [3], in assay [4], in assay [5] and in assay [6] was “inactive” throughout.
For the compound `C=CCc1ccccc1O`, the Potency result in assay [1], in assay [2], in assay [3], in assay [4], in assay [5] and in assay [6] was “inactive” throughout.
As to `Clc1ccc(Cl)c(Cl)c1`, the Potency result in assay [1], in assay [2], in assay [3], in assay [4], in assay [5] and in assay [6] was “inactive” throughout.
Regarding `O=C(Cc1ccccc1)c1ccccc1`, the Potency result in assay [1], in assay [2], in assay [3], in assay [4], in assay [5] and in assay [6] was “inactive” throughout.
In the case of `N#CC1(N=NC2(C#N)CCCCC2)CCCCC1`, the Potency result in assay [1], in assay [2], in assay [3], in assay [4], in assay [5] and in assay [6] was “inactive” in each case.
Consider `O=C=NC1CCCCC1`, for which the Potency result in assay [1], in assay [2], in assay [3], in assay [4], in assay [5] and in assay [6] was “inactive” in each case.
Regarding `CC(C)CCON=O`, the Potency result in assay [1], in assay [2], in assay [3], in assay [4], in assay [5] and in assay [6] was “inactive” throughout.
On to `O=C([O-])c1ccccn1.O=C([O-])c1ccccn1.O=C([O-])c1ccccn1.[Cr+3]`, for which the Potency entry in assay [1], in assay [2], in assay [3], in assay [4], in assay [5] and in assay [6] was “inactive” in each case.
Turning to `CCCCCl`, the Potency entry in assay [1], in assay [2], in assay [3], in assay [4], in assay [5] and in assay [6] was “inactive” throughout.
In the case of `CCCCC(CC)CO[N+](=O)[O-]` (stereo unspecified), the Potency result in assay [1], in assay [2], in assay [3], in assay [4], in assay [5] and in assay [6] was “inactive” each time.
On to `CCCC[P+](CC)(CCCC)CCCC` (tested in a mixture with another compound), for which the Potency entry in assay [1], in assay [5] and in assay [6] was “inactive” in each case. The Potency is 27.5 µM (active) in assay [2], 17.4 µM (active) in assay [3] and 12.3 µM (active) in assay [4].
In the case of `C1CCNCC1`, the Potency entry in assay [1], in assay [2], in assay [3], in assay [4], in assay [5] and in assay [6] was “inactive” each time.
Turning to `CC(C)(C)c1ccc(CCOc2ncnc3ccccc23)cc1`, the Potency result in assay [1], in assay [2], in assay [3], in assay [4], in assay [5] and in assay [6] was “inactive” throughout.
Turning to `COc1cc(CC(C)N)c(OC)cc1Br` (stereo unspecified), the Potency result in assay [1], in assay [5] and in assay [6] was “inactive” throughout. The Potency is 11.2 µM (active) and 29.8 µM (active) in assay [2]; 15.9 µM (active) in assay [3]; 15.9 µM (active) in assay [4].
`Cc1nnc(-c2ccccc2)c(=O)n1N`: the Potency entry in assay [1], in assay [2], in assay [3], in assay [4], in assay [5] and in assay [6] was “inactive” in each case.
As for `Cc1ccc(N)c(C)c1`, the Potency entry in assay [1], in assay [2], in assay [3], in assay [4], in assay [5] and in assay [6] was “inactive” each time.
For `CC(C)(C)OOC(C)(C)CCC(C)(C)OOC(C)(C)C`, the Potency result in assay [1], in assay [2], in assay [4], in assay [5] and in assay [6] was “inactive” throughout. Moreover, the Potency in assay [3] is 68.6 µM (active).
On to `CN(C)c1ccc(N=O)cc1`, for which the Potency is 39 µM (active) and 43.6 µM (active) in assay [1]; 1.73 µM (active) and 1.93 µM (active) in assay [2]; 546 nM (active) and 1.93 µM (active) in assay [3]; 1.37 µM (active) and 1.72 µM (active) in assay [4]; 12.3 µM (active) and 43.6 µM (active) in assay [5]; 54.6 µM (active) and 27.3 µM (active) in assay [6].
As for `c1ccc2c(c1)-c1cccc3cccc-2c13`, the Potency result in assay [1], in assay [2], in assay [4], in assay [5] and in assay [6] was “inactive” throughout. Moreover, in assay [3], the Potency entry is “inactive and 61.1 µM (active)”.
Take `CC[N+]1(C)CCCC(OC(=O)C(O)(c2ccccc2)c2ccccc2)C1` (stereo unspecified): the Potency entry in assay [1], in assay [2], in assay [3], in assay [4], in assay [5] and in assay [6] was “inactive” throughout.
Consider `CCNC(=O)NC(=O)/C(C#N)=N/OC`, for which the Potency result in assay [1], in assay [2], in assay [3], in assay [4], in assay [5] and in assay [6] was “inactive” each time.
As for `C[N+](C)(C)CCOC(=O)C(O)(c1ccccc1)c1ccccc1`, the Potency result in assay [1], in assay [2], in assay [3], in assay [4], in assay [5] and in assay [6] was “inactive” throughout.
Regarding `CC(C)[C@@H](C(=O)O[C@@H](C#N)c1cccc(Oc2ccccc2)c1)c1ccc(Cl)cc1`, the Potency entry in assay [1], in assay [2], in assay [5] and in assay [6] was “inactive” each time. For the same compound, the Potency result in assay [3] was “inactive and 54.5 µM (active)”; in assay [4] it was 30.6 µM (active).
For `CCc1ccccc1N`, the Potency result in assay [1], in assay [2], in assay [3], in assay [4], in assay [5] and in assay [6] was “inactive” each time.
